Assay results as given in PubChem BioAssay (NCATS).
Inconclusive results are not listed. A number with no mark means an inactive call. Activity calls are given as the source filed them. The call rests on the fitted dose curve; in most records, active means well fitted cell-killing curve with a large enough effect; inconclusive means small, poorly fitted or top-dose-only effect; inactive means no such curve, though single readings can be large or run the other way.

experiment: qHTS of pediatric cancer cell lines to identify multiple opportunities for drug repurposing: Primary screen for NB1643 cells (AID 1347099); conditions: NB1643 neuroblastoma viability, CellTiter-Glo luminescence, 48 h; series mostly up to 46 µM; activity change, negative = cytotoxic: at the top concentration; further: nearly all actives have a fitted effect of over 50% in size;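 on activity change, negative = cytotoxic: plate controls were DMSO neutral control for no effect and bortezomib positive control for full effect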
In short: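 Phenotypic viability qHTS, 48 h compound exposure, CellTiter-Glo luminescence read-out; multi-concentration dosing so that potency and efficacy derive directly from the primary screen's curves.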
Potency means the concentration at half of the fitted maximal effect.

SMILES | activity change, negative = cytotoxic | Potency
CCCn1c(=O)c2[nH]c(-c3cnn(Cc4cccc(C(F)(F)F)c4)c3)nc2n(CC)c1=O | 8.41% | –
COc1cc(C(C)C)c2c(c1)S(=O)(=O)N(COc1cc(=O)n3cccc(OCCN4CCCCC4)c3n1)C2=O | – | 13.2 µM (active)
Cc1c(C)n(Cc2ccc(-c3ccccc3C(=O)O)cc2)c2ccc(C(=O)N[C@@H](C)c3ccc([N+](=O)[O-])cc3)cc12 | – | 0.187 µM (active)
O=C(O)C1(Cc2cccc(Nc3nccs3)n2)CCC(Oc2cccc(Cl)c2F)CC1 (stereo not drawn) | -10% | –
COC(=O)C1=C(C)NC(C)=C(C(=O)OCCN2CCN(C(c3ccccc3)c3ccccc3)CC2)C1c1cccc([N+](=O)[O-])c1 (stereo not drawn) | – | 16.8 µM (active)
CNC(=O)c1ccc(-c2cnc3ncc(Cc4ccc5ncccc5c4)n3n2)cc1F | 1.86% | –
COc1cc2c(NC3CCN(C(C)C)CC3)nc(C3CCCCC3)nc2cc1OCCCN1CCCC1 | – | 20.9 µM (active)
CS(=O)(=O)c1ccc(-c2cnc(N)c(C(=O)Nc3ccccc3)n2)cc1 | 23.9% | –
Fc1cc(-c2cccc3ncc(-c4cnn(C5CCNCC5)c4)nc23)cc(F)c1CN1CCOCC1 | – | 18.7 µM (active)
Cc1cn2c(-c3cn[nH]c3)cnc2c(Nc2ccc(C(=O)N3CCNCC3)cc2F)n1 | – | 18.7 µM (active)
COc1cc2c(Nc3ccc(NC(=O)c4ccccc4)cc3)ncnc2cc1OCCCN1CCOCC1 | – | 26.4 µM (active)
CCN(CC)CCCCNc1ncc2cc(-c3cc(OC)cc(OC)c3)c(NC(=O)NC(C)(C)C)nc2n1 | -7.7% | –
CN(C1CCc2c(c3ccccc3n2CC(=O)O)C1)S(=O)(=O)c1ccc(F)cc1 (stereo not drawn) | – | 1.32 µM (active)
CC[C@H](CO)Nc1nc(NCc2ccccc2)c2ncn(C(C)C)c2n1 | -0.668% | –
O=C(c1cncc(Br)c1)N1CCC(N2CCCC2)CC1 | 12.7% | –
CCCNC(=O)Nc1ccc(Oc2ncnc3cc(OC)c(OC)cc23)cc1Cl | -21.8% | –
CN1CCN(c2cc(C(=O)Nc3ccc4c(c3)-c3c(c(C(N)=O)nn3-c3ccc(F)cc3)CC4)c(Cl)cn2)CC1 | – | 1.18 µM (active)
CC(C)(C)NC(=O)[C@H]1CN(Cc2cccnc2)CCN1C[C@@H](O)C[C@@H](Cc1ccccc1)C(=O)N[C@H]1c2ccccc2C[C@H]1O | – | 1.05 µM (active)
